Compound activity from PubChem.
Cdc25B block: inhibitors of Cdc25B phosphatase catalytic domain, primary screen, biochemical, OMFP fluorescence. M-phase inducer phosphatase 2 (Homo sapiens), P30305. recombinant Cdc25B, OMFP fluorescence Ex485/Em525. inhibition, %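 (compounds tested at 10 µM final in the well)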. 65,000 tested, 0.1% active; in the data active means inhibition above about 50%
Hsp90 inh: tumor Hsp90 inhibitors, primary screen, cell lysate, fluorescence polarization, NCI-N417 lysate. Heat shock protein HSP 90-alpha (Homo sapiens), P07900. Cy3B-geldanamycin FP displacement. inhibition, % at 30 µM. 64,000 tested, 0.35% active;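 active means inhibition above 50%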
MMP13 inh: human MMP13 inhibitors, primary screen, biochemical, FRET peptide cleavage; Collagenase 3 (Homo sapiens), P45452; MMP-13 fTHP FRET cleavage, Mca fluorescence; inhibition, % at 4 µM; 65,000 tested, 0.07% active; AID 570, 2006;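 active means inhibition above the mean of compound-free control plate wells plus 3 SD, cut at about 14% in these data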
DUSP1 inh: MKP-1 phosphatase inhibitors, primary screen, biochemical, in vitro. Dual specificity protein phosphatase 1 (Homo sapiens), P28562. recombinant MKP-1, OMFP hydrolysis fluorescence. inhibition, %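 (compounds tested at a single concentration somewhere between 10 and 100 µM)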. 65,000 tested, 0.15% active. AID 374, 2006;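 active means inhibition above about 50%, limit read from the data; inconclusive means inhibition over screen mean plus 3 SD, below that limit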
Target sequence (P28562 whole entry, looked up): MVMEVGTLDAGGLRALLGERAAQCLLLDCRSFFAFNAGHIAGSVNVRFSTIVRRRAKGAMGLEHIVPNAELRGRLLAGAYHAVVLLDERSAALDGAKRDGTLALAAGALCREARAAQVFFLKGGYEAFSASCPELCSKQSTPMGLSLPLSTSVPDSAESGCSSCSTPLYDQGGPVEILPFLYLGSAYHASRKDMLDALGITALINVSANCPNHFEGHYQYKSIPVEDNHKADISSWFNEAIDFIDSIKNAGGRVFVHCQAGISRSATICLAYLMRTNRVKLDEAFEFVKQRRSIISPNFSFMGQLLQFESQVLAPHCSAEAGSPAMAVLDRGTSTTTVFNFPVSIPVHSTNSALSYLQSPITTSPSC
WNV protease inh: inhibitors of WNV NS2B-NS3 protease, primary screen, biochemical, fluorogenic substrate | Genome polyprotein (West Nile virus), P06935 | fluorogenic substrate Ex360/Em465; active compounds read low | z-score (concentration not given with the values) | 65,000 tested, 0.18% active | AID 577, 2007; in the data active means z-score below about -3
Target sequence (P06935 1371-1501 limits assumed): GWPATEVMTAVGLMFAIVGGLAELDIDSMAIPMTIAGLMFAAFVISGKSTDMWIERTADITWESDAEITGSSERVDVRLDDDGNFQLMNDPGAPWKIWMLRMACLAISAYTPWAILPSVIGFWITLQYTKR
Target sequence (P06935 1502-1679 limits assumed): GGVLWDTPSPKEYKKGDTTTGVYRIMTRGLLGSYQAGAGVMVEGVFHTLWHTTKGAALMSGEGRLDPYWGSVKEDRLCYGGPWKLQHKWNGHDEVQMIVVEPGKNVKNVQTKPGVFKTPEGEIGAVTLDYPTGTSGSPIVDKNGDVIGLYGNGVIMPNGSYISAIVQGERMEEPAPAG
mHtt clearance: clearance of mutant huntingtin inclusions, primary screen, imaging, HeLa Exon1htt(103Q)mCFP, confocal imaging; aggregate imaging; zero = plate's median compound well; inhibition, % at 1.5 µM; 47,000 tested, 0.42% active;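 active means inhibition of aggregate fluorescence above about 70%, also judged a hit by eye on the cell image, limit read from the data, passing the limit was not always enough; inconclusive means no rule stated for this call; inactive means not judged a hit on image review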;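 further: cells exposed to compound for three days before fixation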
Redox 05 DTT: redox cycling H2O2 generation, 0.5 mM DTT, dose response, artefact control, biochemical, Cdc25B catalytic domain. shares compounds with Cdc25B block. 30 tested, 50% active. cell-free redox cycling H2O2 generation. EC50, µM; in the data active means EC50 below about 30 µM
Redox 1 DTT: redox cycling H2O2 generation, 1 mM DTT, dose response, artefact control, biochemical, 1.0 mM DTT, Cdc25B catalytic domain | shares compounds with Cdc25B block | cell-free redox cycling H2O2 generation | EC50, µM | 30 tested, under 10 active | AID 683, 2007; in the data active means EC50 below about 50 µM
Redox cycler: redox cycling hydrogen peroxide production, dose response, artefact control, biochemical, probe assessment; shares compounds with DUSP1 inh; Redox cycling H2O2 generation, DTT, phenol red/HRP; EC50, µM; 60 tested, under 10 active; AID 672, 2007; call rule not given here
Of the large screens only hits and unclear results are named; the others gave an inactive call (follow-up assays come after a bar, where shown). Most compounds without a hit are left out; they make up all but 0.89% or so of the library.

Cc1cc(C)n2c(SCC(=O)N3CCN(S(=O)(=O)c4ccc(Cl)cc4)CC3)nnc2n1	DUSP1 inh 56 | Redox cycler inactive
CC(C)Sc1nc2sc3c(c2c2nnc(SCC(=O)NCc4ccco4)n12)CCCC3	DUSP1 inh 54 | Redox cycler inactive
CN(C)c1nc(N)nc(CSc2nnnn2-c2ccccc2)n1	none (no result: Cdc25B block, Hsp90 inh, MMP13 inh, DUSP1 inh, WNV protease inh)
Nc1c(N2CCCC2)cc(Cl)c2nonc12	DUSP1 inh 72 | Redox cycler inactive
COc1ccc(Br)cc1/C=c1\sc2nc(-c3ccco3)nn2c1=O	Cdc25B block 61, DUSP1 inh 58, WNV protease inh -3 (no result: mHtt clearance) | Redox 05 DTT inactive | Redox 1 DTT inactive | Redox cycler inactive
O=C(O)C1Nc2c(C(=O)N3CCOCC3)cccc2C2C=CCC12 (stereo not given)	none
CCCn1c(=N)n(CCOCCOCCn2c(=N)n(CCC)c3ccccc32)c2ccccc21	none (no result: Cdc25B block, Hsp90 inh, MMP13 inh, DUSP1 inh, WNV protease inh)
CCn1c(SCC(=O)Nc2ccc3c(c2)OCCO3)nnc1-c1ccco1	none
CC(=O)[C@H]1[C@@H]2C(=O)N(c3cccc(Cl)c3)C(=O)[C@@H]2[C@H]2c3ccccc3C=CN21	none
Cc1ccccc1Nc1cc2ccccc2c(=O)[nH]1	Cdc25B block 81, Hsp90 inh 79 (no result: mHtt clearance) | Redox 05 DTT inactive | Redox 1 DTT inactive
CCCSc1nnc(NC(=O)c2sc3nc(-c4cccs4)ccc3c2N)s1	DUSP1 inh 53 | Redox cycler inactive
CCn1c(N)c(C(=O)NCC2CCCO2)sc1=S (stereo not given)	none (no result: mHtt clearance)
COc1ccc(-n2c(NC(=O)c3ccco3)c(C#N)c3nc4ccccc4nc32)cc1	none (no result: mHtt clearance) | Redox cycler inactive
CCn1c(SCC(=O)N2CCc3ccccc32)nnc1-c1ccco1	none (no result: Cdc25B block, Hsp90 inh, MMP13 inh, DUSP1 inh, WNV protease inh)
N#Cc1c(N)sc(=S)c2c1CCN(Cc1ccccc1)C2	Cdc25B block 102, DUSP1 inh 100 (no result: mHtt clearance) | Redox 05 DTT 13 | Redox 1 DTT 24 | Redox cycler 35
CCN1CCCC1CNC(=O)c1nn(-c2ccc(C)cc2)c(=O)c2c1c1ccccc1n2C (stereo not given)	none (no result: mHtt clearance)
Cc1cc(NC(=O)c2ccc(S(=O)(=O)N3CCOCC3)cc2)nc2c1c(=O)oc1ccccc12	none (no result: mHtt clearance)
COc1ccc(Cn2c3nc4ccccc4nc3c3c(=O)n(Cc4ccco4)c(C)nc32)cc1	none (no result: mHtt clearance)
Cc1cc(NC(=O)c2ccc(S(=O)(=O)N3CCCC3)cc2)nc2c1c(=O)oc1ccccc12	DUSP1 inh 67 (no result: mHtt clearance) | Redox cycler inactive
NC(=O)CSc1nnc(CCc2nc3ccccc3[nH]2)n1-c1ccccc1	none (no result: Cdc25B block, Hsp90 inh, MMP13 inh, DUSP1 inh, WNV protease inh)
CCCCCC#CCC#CCC#CCC#CCCCC(=O)O	none (no result: mHtt clearance) | Redox cycler inactive
Nc1nc2c(s1)CCc1c-2cnn1-c1ccccc1	Hsp90 inh 93, DUSP1 inh 52 | Redox cycler inactive
CCOc1ccc(N(CC(=O)NCC2CCCO2)C(=O)CCC(=O)Nc2ccccn2)cc1 (stereo not given)	none (no result: Cdc25B block, Hsp90 inh, MMP13 inh, DUSP1 inh, WNV protease inh)
FC(F)(F)c1ccc(N2CCOCC2)c(Nc2nc3ccccc3n3cnnc23)c1	DUSP1 inh 61 | Redox cycler inactive
CC(=O)OCCNc1cc(N2CCN(C)CC2)c2noc3c2c1C(=O)c1ccccc1-3	none (no result: mHtt clearance)
Cc1csc(NC(=O)c2sc3nc(-c4cccs4)ccc3c2N)n1	none
CCn1c(SCC(=O)Nc2ccc3c(c2)c2ccccc2n3CC)nnc1-c1ccco1	DUSP1 inh 64, WNV protease inh -3 (no result: mHtt clearance) | Redox cycler inactive
Cc1cc(C)c2nc(Nc3nc(C)cc(=O)[nH]3)nc(C)c2c1	none (no result: mHtt clearance)
COc1ccc(Cn2c(C)nc3c(c2=O)c2nc4ccccc4nc2n3Cc2ccco2)cc1	none (no result: mHtt clearance) | Redox cycler inactive
CCCOc1ccc(C(C)=O)cc1CSc1nc(O)cc(=O)[nH]1	none (no result: Cdc25B block, Hsp90 inh, MMP13 inh, DUSP1 inh, WNV protease inh)
Cc1ccccc1NCC(=O)N/N=C/C(Br)=C/c1ccccc1	none (no result: Cdc25B block, Hsp90 inh, MMP13 inh, DUSP1 inh, WNV protease inh)
O=C(Nc1nc2ccccc2s1)C1CC(=O)N(c2ccc(F)cc2)C1 (stereo not given)	none (no result: Cdc25B block, Hsp90 inh, MMP13 inh, DUSP1 inh, WNV protease inh)
Cc1ccc(/C=c2\sc3nc(-c4ccco4)nn3c2=O)o1	none (no result: mHtt clearance)
CCCCCNC(=O)c1ccc2c(=O)[nH]c3c(C(=O)NCC4CCCO4)sc(=S)n3c2c1 (stereo not given)	DUSP1 inh 55 (no result: mHtt clearance) | Redox cycler inactive
O=C(c1ccccc1)N1CCN(c2ncnc3sc4c(c23)CCC4)CC1	none (no result: Cdc25B block, Hsp90 inh, MMP13 inh, DUSP1 inh, WNV protease inh)
Cc1ccc2c(c1C)NC(C(=O)O)C1CC=CC21 (stereo not given)	Cdc25B block 53, DUSP1 inh inconclusive (no result: mHtt clearance) | Redox 05 DTT inactive | Redox 1 DTT inactive
O=C(Nc1ccc2nc(-c3ccco3)c(-c3ccco3)nc2c1)N1CCCCCC1	Cdc25B block 51, DUSP1 inh 51 (no result: mHtt clearance) | Redox 05 DTT inactive | Redox 1 DTT inactive | Redox cycler inactive
COc1ccc(-c2cnn(-c3ccccc3)c2N)cc1OC	none (no result: mHtt clearance)
O=C(c1cccs1)c1no[n+]([O-])c1C(=O)c1cccs1	DUSP1 inh 91 (no result: mHtt clearance) | Redox cycler inactive
CCOC(=O)c1ccc2c(c1)C1C=CCC1C(C(=O)O)N2 (stereo not given)	DUSP1 inh 57 (no result: mHtt clearance) | Redox cycler inactive
C=CCn1c(SCC(=O)Nc2ncc(Cc3cc(Cl)ccc3Cl)s2)nnc1-c1ccncc1	none (no result: Cdc25B block, Hsp90 inh, MMP13 inh, DUSP1 inh, WNV protease inh)
Cc1cccc(NC(=O)c2cc(NC(=O)C3CCCCC3C(=O)O)ccc2N2CCCCC2)c1 (stereo not given)	DUSP1 inh 65 (no result: mHtt clearance) | Redox cycler inactive
CC(=O)[C@@H]1[C@@H]2C(=O)N(c3ccc(F)c(Cl)c3)C(=O)[C@@H]2C2c3ccccc3C=CN21 (stereo not given in full)	none (no result: mHtt clearance) | Redox cycler inactive
